From the supplement of paper PMC11732987, “Enantioselective OTUD7B fragment discovery through chemoproteomics screening and high-throughput optimisation” (Communications Chemistry, 2025)

Assays:
Assay in all cases: log2 ratio of Biotin-Ahx-Ub-VS probe labelling (fragment/DMSO); higher = less target engagement (more negative = stronger competition), active = hit call of the paper (q ≤ 0.05, log2 ratio ≤ -1)
Conditions in all cases: compound concentration: 200 uM; treatment time: 3 h
USP42 = biological target: T1, USP42 (UniProt Q9H9J4)
T1 sequence (whole entry): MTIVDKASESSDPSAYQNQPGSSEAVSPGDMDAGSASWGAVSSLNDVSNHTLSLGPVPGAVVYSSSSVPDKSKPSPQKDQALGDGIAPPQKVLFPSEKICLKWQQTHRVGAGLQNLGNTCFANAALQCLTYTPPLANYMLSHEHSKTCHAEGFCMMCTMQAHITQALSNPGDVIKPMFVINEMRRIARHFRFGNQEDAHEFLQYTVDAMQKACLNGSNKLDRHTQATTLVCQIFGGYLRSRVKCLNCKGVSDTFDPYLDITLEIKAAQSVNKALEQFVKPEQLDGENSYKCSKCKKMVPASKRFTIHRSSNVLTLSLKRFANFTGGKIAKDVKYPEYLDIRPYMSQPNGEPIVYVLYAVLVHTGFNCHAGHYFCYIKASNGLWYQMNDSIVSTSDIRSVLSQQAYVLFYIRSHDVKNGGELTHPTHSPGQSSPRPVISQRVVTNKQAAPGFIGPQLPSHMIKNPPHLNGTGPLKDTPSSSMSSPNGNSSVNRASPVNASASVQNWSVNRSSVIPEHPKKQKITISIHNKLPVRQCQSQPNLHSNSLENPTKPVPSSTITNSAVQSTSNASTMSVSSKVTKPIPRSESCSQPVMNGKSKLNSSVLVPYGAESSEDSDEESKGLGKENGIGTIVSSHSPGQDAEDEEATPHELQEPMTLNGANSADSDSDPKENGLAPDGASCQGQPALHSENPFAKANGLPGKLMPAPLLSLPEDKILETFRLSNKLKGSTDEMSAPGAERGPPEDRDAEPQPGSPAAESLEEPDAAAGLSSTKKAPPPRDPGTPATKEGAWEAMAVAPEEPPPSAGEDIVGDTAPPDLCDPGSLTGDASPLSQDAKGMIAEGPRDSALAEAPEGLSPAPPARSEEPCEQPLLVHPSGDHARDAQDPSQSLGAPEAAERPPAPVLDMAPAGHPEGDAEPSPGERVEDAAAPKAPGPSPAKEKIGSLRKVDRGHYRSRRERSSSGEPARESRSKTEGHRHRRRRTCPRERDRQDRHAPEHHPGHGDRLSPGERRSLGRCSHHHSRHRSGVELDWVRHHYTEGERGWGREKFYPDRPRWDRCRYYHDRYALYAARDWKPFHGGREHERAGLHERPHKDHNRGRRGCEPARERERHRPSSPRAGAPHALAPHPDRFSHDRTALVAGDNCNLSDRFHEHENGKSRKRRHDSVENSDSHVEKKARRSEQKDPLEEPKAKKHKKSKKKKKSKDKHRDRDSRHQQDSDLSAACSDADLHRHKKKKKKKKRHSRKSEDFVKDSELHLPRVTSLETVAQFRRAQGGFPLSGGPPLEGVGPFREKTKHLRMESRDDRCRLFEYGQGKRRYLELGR
In short: (§1)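 HEK293T lysate (495 µg per sample, in Tris/CHAPS/IGEPAL buffer with protease inhibitors) was treated in triplicate with fragment at 200 µM or with DMSO for 3 h. It was then treated with Biotin-Ahx-Ub-VS (0.5 µM final) for 1 h. Labelled DUBs were NeutrAvidin-enriched, digested with LysC and trypsin, and run by diaPASEF LC-MS/MS. Spectronaut label-free quantities were global-median-normalised. Values are average log2 ratios fragment/DMSO by unpaired t-test, using proteins with ≥2 unique peptides.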

USP46 = USP46 (UniProt P62068)
Sequence of USP46 (P62068 whole entry): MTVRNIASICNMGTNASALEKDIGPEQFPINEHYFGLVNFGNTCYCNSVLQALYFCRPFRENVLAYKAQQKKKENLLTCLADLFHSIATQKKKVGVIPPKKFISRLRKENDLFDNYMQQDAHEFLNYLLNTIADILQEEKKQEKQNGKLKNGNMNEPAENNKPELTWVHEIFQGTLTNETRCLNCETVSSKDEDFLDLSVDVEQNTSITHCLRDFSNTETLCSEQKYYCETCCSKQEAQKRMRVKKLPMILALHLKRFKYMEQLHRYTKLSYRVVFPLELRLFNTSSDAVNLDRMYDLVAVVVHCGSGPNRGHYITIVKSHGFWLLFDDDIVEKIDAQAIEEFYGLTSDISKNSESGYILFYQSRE
In short: as §1

USP47 = biological target: T2, USP47 (UniProt Q96K76)
T2 sequence (whole entry): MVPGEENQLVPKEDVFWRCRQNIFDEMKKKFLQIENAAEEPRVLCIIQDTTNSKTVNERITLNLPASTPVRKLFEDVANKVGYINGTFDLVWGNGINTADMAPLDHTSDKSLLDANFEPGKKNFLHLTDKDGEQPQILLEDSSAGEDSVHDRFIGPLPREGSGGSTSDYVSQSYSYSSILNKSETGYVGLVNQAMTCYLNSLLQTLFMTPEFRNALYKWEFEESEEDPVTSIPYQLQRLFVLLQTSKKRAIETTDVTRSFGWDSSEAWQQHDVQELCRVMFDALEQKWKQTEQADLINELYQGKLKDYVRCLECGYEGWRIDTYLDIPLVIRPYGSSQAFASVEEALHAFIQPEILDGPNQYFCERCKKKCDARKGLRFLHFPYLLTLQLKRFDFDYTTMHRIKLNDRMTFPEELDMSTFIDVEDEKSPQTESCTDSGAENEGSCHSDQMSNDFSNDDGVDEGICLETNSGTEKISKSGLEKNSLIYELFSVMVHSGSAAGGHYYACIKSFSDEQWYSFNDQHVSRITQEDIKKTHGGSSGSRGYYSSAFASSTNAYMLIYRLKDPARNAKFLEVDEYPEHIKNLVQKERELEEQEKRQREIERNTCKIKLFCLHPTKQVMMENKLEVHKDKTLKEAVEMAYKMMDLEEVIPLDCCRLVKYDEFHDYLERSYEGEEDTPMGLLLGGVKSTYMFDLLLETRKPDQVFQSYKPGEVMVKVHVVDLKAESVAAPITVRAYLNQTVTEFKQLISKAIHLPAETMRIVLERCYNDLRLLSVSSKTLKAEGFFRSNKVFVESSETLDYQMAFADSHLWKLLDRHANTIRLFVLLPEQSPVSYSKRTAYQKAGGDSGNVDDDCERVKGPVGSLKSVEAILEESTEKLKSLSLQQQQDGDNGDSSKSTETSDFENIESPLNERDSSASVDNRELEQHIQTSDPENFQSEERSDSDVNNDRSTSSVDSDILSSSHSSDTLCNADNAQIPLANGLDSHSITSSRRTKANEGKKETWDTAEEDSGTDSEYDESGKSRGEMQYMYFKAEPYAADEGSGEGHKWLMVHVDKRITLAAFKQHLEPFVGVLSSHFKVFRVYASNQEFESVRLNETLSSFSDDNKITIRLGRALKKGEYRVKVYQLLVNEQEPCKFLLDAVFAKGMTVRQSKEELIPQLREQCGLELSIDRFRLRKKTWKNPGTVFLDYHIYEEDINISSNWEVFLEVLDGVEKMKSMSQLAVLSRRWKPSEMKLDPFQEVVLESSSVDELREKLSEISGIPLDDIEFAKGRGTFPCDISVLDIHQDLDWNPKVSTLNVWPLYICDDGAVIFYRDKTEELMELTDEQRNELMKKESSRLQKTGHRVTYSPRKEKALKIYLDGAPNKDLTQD
In short: as §1

USP48 = biological target: T3, USP48 (UniProt Q86UV5)
T3 sequence (whole entry): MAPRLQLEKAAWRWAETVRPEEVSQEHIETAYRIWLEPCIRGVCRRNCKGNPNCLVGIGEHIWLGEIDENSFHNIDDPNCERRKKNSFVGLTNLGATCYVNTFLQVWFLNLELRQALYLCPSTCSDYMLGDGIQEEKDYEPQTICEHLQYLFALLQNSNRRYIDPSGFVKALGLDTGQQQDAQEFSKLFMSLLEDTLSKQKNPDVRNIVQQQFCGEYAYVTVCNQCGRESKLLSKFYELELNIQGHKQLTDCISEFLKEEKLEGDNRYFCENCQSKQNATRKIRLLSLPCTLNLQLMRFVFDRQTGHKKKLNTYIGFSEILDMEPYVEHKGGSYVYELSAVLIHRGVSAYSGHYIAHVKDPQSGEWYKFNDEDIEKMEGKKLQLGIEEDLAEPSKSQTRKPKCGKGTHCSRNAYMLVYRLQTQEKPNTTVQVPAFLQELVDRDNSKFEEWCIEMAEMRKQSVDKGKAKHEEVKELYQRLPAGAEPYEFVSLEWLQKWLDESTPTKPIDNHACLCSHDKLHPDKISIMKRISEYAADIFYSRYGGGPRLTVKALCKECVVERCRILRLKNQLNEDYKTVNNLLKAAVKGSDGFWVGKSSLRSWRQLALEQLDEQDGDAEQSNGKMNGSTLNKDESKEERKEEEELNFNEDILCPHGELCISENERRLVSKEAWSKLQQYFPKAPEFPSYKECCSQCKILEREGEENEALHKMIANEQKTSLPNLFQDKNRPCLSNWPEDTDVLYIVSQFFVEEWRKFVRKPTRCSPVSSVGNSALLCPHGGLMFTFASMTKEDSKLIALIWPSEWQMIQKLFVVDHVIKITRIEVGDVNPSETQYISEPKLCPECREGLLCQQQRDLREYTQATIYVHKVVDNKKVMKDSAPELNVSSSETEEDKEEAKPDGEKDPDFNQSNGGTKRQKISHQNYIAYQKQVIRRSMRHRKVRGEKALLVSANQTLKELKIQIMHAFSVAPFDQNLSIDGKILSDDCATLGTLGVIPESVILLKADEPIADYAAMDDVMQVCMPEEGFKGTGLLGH
In short: as §1

USP5 = biological target: T4, USP5 (UniProt P45974)
T4 sequence (whole entry): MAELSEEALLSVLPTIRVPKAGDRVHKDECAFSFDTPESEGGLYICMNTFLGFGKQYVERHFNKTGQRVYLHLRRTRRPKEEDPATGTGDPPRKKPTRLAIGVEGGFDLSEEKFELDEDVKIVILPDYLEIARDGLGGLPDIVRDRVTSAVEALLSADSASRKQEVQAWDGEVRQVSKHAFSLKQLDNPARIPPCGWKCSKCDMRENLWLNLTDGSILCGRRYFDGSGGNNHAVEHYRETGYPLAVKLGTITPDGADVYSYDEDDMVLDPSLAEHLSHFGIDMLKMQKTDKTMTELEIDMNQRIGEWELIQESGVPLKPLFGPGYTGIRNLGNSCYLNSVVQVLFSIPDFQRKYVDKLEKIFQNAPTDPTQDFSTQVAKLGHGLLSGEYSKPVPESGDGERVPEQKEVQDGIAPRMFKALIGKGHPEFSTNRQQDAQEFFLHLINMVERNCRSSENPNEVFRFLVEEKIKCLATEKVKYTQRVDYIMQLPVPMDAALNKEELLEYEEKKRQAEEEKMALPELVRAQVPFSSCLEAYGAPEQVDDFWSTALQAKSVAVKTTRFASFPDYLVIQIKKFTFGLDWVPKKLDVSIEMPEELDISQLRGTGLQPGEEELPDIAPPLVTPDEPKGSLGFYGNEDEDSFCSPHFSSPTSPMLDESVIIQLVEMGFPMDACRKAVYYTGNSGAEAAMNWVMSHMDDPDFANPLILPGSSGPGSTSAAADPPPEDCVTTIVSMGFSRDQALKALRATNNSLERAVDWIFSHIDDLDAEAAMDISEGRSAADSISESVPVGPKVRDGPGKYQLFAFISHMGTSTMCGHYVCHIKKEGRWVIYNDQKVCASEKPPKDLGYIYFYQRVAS
In short: as §1

USP54 = USP54 (UniProt Q70EL1)
Sequence of USP54 (Q70EL1 whole entry): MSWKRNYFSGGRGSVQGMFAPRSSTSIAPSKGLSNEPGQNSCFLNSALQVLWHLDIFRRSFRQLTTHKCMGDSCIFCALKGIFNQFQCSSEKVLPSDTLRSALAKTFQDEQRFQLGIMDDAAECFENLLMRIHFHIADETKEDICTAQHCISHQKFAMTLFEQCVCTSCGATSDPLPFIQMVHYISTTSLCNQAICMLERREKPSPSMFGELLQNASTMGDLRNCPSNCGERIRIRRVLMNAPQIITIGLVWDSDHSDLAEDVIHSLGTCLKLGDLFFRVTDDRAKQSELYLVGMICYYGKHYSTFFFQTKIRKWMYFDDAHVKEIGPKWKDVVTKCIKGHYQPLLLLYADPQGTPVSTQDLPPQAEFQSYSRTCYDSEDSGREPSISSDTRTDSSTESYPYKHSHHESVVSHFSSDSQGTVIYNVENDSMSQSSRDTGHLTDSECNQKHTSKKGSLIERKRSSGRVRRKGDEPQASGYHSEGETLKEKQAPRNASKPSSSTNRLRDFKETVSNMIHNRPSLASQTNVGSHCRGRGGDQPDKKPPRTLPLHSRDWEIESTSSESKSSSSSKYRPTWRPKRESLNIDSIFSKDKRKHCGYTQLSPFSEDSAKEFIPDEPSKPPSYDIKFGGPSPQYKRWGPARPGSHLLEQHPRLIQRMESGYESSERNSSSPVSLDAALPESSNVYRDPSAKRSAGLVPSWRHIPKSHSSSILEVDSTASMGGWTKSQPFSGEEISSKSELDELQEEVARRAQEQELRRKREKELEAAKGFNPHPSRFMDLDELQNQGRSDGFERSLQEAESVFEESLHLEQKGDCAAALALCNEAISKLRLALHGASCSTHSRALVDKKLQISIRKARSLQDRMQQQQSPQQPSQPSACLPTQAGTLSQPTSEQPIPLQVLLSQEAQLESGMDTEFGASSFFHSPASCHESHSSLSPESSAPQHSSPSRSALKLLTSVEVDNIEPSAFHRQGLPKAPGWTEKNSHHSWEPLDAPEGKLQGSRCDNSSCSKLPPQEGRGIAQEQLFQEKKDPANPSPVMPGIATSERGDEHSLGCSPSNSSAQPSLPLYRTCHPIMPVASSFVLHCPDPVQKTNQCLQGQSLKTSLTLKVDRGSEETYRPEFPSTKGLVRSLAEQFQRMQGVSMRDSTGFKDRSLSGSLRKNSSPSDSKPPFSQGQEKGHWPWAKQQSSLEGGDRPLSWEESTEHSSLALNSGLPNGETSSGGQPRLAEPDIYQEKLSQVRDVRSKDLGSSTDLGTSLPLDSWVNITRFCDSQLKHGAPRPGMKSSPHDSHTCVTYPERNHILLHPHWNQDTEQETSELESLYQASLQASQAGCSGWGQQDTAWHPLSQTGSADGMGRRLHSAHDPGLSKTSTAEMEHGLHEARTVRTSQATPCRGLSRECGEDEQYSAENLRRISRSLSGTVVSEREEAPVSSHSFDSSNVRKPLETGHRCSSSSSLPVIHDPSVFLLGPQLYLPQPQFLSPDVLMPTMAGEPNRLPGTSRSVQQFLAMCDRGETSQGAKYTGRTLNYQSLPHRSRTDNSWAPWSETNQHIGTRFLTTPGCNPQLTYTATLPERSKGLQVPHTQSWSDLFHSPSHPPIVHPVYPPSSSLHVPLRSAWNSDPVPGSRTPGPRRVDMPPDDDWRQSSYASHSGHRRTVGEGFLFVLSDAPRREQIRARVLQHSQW
In short: as §1

USP7 = USP7 (UniProt Q93009)
In short: as §1

USP8 = biological target: T5, USP8 (UniProt P40818)
T5 sequence (whole entry): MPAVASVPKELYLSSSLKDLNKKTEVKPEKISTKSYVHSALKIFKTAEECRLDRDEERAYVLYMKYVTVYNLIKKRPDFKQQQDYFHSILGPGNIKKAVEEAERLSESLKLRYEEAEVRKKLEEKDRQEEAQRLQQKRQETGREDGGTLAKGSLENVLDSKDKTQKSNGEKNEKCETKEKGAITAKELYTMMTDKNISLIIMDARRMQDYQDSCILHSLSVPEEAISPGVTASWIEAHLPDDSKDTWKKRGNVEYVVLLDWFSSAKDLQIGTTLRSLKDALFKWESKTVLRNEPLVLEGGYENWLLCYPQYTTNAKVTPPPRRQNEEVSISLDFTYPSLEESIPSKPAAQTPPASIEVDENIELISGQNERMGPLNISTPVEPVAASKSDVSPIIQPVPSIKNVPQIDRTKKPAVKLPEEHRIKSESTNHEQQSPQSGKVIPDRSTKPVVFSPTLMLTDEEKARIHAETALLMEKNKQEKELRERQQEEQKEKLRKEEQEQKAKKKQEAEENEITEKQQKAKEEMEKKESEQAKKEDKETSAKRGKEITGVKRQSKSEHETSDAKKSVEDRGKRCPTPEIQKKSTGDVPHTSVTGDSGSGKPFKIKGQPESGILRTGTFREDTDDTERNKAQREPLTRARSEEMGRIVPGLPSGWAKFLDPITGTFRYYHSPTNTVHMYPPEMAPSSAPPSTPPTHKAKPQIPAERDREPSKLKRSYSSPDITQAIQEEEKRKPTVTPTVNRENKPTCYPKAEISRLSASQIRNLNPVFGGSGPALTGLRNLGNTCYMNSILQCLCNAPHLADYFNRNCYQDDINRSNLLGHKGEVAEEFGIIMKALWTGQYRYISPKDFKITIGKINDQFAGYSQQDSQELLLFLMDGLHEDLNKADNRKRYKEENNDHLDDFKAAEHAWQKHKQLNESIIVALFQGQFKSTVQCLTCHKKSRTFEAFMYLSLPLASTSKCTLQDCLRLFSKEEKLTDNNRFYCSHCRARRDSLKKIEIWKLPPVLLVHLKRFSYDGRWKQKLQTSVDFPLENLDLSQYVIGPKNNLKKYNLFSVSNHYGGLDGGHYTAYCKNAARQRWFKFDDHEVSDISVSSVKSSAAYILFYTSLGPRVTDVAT
In short: as §1

USP9X = USP9X (UniProt Q93008)
Sequence of USP9X (Q93008 whole entry): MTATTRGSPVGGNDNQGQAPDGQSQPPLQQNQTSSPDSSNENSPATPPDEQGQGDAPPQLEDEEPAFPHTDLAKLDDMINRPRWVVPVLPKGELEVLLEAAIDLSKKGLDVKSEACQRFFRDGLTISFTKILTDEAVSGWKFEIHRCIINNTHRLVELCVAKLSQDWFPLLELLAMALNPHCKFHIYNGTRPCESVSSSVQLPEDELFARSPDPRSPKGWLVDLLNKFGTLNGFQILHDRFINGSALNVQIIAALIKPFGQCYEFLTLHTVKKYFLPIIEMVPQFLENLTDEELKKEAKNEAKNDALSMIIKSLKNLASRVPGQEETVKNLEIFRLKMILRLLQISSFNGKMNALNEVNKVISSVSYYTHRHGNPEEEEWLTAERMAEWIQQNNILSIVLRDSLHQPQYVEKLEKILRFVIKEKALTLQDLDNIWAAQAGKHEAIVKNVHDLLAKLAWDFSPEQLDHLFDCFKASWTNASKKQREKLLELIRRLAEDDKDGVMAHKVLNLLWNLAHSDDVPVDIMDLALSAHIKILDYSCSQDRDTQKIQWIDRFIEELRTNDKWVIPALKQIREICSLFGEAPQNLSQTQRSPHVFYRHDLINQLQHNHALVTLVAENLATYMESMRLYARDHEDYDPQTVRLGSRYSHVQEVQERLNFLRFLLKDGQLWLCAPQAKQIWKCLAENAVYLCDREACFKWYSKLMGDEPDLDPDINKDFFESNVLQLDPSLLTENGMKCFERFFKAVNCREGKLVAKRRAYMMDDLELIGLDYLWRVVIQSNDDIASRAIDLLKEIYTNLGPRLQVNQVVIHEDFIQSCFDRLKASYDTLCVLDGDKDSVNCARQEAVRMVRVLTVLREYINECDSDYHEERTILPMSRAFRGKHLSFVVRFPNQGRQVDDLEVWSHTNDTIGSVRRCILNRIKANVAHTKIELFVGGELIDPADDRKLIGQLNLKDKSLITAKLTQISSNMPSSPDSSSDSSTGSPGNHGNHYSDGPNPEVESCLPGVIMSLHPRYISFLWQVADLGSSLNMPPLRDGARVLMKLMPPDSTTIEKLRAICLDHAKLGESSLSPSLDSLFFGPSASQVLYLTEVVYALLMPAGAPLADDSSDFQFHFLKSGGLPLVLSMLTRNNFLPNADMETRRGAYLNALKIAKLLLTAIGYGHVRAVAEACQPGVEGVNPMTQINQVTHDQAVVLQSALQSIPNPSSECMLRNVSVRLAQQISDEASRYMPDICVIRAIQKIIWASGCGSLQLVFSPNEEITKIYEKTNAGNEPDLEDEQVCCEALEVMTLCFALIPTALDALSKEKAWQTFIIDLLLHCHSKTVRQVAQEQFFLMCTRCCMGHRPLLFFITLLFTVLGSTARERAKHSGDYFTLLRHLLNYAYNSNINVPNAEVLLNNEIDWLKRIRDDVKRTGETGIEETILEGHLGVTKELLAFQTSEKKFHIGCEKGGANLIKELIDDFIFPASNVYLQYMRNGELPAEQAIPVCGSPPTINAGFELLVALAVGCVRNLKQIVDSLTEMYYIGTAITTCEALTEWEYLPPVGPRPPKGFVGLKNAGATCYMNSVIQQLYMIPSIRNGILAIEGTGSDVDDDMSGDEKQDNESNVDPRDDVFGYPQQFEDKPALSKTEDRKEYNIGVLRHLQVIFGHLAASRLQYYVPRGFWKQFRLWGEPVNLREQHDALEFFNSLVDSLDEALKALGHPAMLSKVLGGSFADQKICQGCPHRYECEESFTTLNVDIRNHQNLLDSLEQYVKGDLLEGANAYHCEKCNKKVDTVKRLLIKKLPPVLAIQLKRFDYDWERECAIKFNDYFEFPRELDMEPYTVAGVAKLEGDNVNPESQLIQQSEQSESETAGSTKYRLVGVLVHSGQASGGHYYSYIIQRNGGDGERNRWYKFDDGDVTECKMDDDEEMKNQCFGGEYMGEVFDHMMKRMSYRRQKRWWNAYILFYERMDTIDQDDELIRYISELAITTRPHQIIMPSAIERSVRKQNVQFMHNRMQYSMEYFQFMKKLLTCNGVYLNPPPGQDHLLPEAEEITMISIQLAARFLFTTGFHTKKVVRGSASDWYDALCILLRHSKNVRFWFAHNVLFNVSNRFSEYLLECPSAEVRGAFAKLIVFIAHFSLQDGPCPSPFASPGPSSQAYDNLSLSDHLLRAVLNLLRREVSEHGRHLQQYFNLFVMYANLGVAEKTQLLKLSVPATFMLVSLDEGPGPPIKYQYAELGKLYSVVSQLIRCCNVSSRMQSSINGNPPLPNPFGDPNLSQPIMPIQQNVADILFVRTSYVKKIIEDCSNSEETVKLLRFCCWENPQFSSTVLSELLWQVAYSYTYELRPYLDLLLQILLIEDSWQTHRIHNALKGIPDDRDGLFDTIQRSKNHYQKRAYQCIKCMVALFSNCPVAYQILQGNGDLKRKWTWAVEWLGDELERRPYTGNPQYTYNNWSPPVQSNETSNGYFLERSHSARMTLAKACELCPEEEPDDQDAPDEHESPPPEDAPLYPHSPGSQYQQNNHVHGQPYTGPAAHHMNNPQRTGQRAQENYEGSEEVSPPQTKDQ
In short: as §1

UniProt O00487 = biological target: UniProt O00487
Sequence of UniProt O00487 (O00487 whole entry): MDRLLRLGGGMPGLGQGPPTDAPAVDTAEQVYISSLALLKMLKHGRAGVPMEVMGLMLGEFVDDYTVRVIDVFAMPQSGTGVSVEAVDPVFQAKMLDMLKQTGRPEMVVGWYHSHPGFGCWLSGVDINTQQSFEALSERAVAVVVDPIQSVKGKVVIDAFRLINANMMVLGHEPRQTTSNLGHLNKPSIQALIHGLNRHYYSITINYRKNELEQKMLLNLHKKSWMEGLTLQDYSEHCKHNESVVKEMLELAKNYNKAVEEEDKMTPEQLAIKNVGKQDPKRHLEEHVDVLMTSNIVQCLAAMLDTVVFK
In short: as §1

Measured: log2 ratio of Biotin-Ahx-Ub-VS probe labelling

O=C(CCl)NC1CCN(C(=O)C2CCCCC2)CC1
inactive: USP42 0.471 | USP46 0.262 | USP47 0.301 | USP48 0.136 | USP5 -0.157 | USP54 0.282 | USP7 -0.045 | USP8 0.139 | USP9X 0.243 | UniProt O00487 0.0749
